Our source for the B-score values is PubChem BioAssay AID2642 (Johns Hopkins Ion Channel Center, 2010).

Among all 310,000 compounds or so, about 3,900 (1.3%) were called active. The sample holds actives, similar compounds and a random draw of the others, so the mix is not that of the screen.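 Rule for the calls: active = compounds whose thallium flux B-score, printed positive for inhibition, exceeds three library SD while starting fluorescence stays within three; inactive = the rest.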

Chain of Potassium voltage-gated channel subfamily KQT member 1 (Homo sapiens) (P51787 whole entry, looked up): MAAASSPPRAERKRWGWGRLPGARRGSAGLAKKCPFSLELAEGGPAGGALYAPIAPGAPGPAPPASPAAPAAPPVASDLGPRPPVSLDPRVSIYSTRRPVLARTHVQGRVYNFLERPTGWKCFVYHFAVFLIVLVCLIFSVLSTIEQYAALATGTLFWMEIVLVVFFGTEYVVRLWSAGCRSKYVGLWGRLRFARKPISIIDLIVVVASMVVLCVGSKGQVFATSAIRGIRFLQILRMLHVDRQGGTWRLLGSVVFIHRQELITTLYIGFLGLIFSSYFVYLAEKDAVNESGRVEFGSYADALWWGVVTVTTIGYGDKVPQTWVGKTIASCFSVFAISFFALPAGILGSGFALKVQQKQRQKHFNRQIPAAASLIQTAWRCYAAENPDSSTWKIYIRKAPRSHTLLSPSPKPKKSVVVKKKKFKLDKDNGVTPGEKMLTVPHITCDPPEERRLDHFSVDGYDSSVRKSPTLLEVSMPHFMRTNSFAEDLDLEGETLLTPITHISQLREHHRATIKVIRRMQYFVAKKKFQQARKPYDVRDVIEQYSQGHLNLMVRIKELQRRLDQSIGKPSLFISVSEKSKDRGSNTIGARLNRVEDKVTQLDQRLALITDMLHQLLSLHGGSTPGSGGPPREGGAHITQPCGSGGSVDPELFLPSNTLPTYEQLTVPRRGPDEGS

This experiment concerns the target Potassium voltage-gated channel subfamily KQT member 1 (Homo sapiens) (UniProt P51787). Put plainly: KCNQ1 potassium current blockers – cell-based, thallium flux, high-throughput, primary screen (AID 2642).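 Note: channel opened by potassium depolarization with thallium stimulus after 20 min compound exposure.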 The settings on record: CHO-K1 KCNQ1, FluxOR thallium flux fluorescence, at 10 µM; hits give high values.
Turning to `Cc1ccc(CSc2nc(-c3ccccc3)c(C#N)c(=O)[nH]2)cc1`, the B-score result is “inactive”.

As for `CCC1=Nc2cc(C(=O)NCCN3CCCC3)ccc2Sc2ccc(C)cc21`, the B-score result is “inactive”.

On to `COc1cccc(NC(=O)CCNS(=O)(=O)c2ccc3c(c2)oc(=O)n3C)c1`, for which the B-score result is “inactive”.

Regarding `O=C(CN1CCN(c2ccccn2)CC1)Nc1ccc(Br)cc1`, the B-score result was “inactive”.

`O=C(Nc1nnc(-c2ccccc2)o1)c1cc(-c2cccs2)nc2ccccc12`: the B-score entry is “inactive”.

Take `O=C(NC(=S)Nc1ccccc1C(=O)O)c1ccc(-c2ccc(Br)cc2)o1`: the B-score is 7 (active).

`Cc1cccc(NC(=S)Nc2ccc3cn[nH]c3c2)c1`: the B-score entry is “inactive”.

In the case of `CCOC(=O)c1cnc(COc2ccccc2Cl)[nH]c1=O`, the B-score result is “inactive”.

For the molecule `CCc1nnc(NC(=O)CSc2nnc(-c3ccncc3)n2Cc2ccccc2)s1`, the B-score entry was “inactive”.

As for `CCN1N=C(c2ccccc2)CCC1=O`, the B-score result is “inactive”.

As to `Clc1ccccc1CSc1nnc(-c2ccco2)c(-c2ccco2)n1`, the B-score is 11 (active).

`Cc1ccc(C(=O)c2c(NC(=O)c3ccccc3)sc(C)c2C)cc1`: the B-score was 6 (active).

In the case of `Cc1nnc(SC(C(=O)Nc2cc(Cl)cc(Cl)c2)c2ccccc2)[nH]c1=O` (centres undefined), the B-score is 8 (active).

Regarding `CC(=O)NCC(=O)NC1CCCc2c1cnn2-c1ccccc1F` (centres undefined), the B-score result is “inactive”.

On to `CN(C)N(C)C(=O)C(O)(c1ccccc1)c1ccccc1`, for which the B-score entry is “inactive”.

Regarding `CCC(=O)c1ccc(OCC(O)Cn2nc(C)c(C(C)=O)c2C)cc1` (centres undefined), the B-score result is “inactive”.

Turning to `CCC1C=C(c2ccccc2)C=CN=C1N(CC)CC` (centres undefined), the B-score entry was “inactive”.

Take `O=C(Nc1ccc(F)cc1)c1cccnc1N1CCOCC1`: the B-score is 10 (active).

With `COc1ccc(C2CC(=O)n3c(nc4ccccc43)S2)cc1OC` (centres undefined), the B-score result was “inactive”.

`COc1ccc(CC(=O)N/N=C/c2cc([N+](=O)[O-])cc(Br)c2O)cc1`: the B-score result is “inactive”.

With `Cc1ccc(C(=O)OCC(=O)NC(=O)Cc2ccccc2)c(O)c1`, the B-score result is “inactive”.

As to `O=C1CCN(Cc2ccccc2)CCN1[C@H](CSc1ccccc1)c1ccccc1`, the B-score entry is “inactive”.

In the case of `CCc1ccc(CN(C)C(=O)C2CCC(=O)N(Cc3cccc(OC)c3)C2)nc1` (centres undefined), the B-score entry is “inactive”.

Take `O=C(NNC(=S)NC(=O)c1cn(-c2ccccc2)nc1-c1ccccc1)c1ccncc1`: the B-score is 6 (active).

Turning to `CSCCC(NS(=O)(=O)/C=C/c1ccccc1)C(=O)N1CCC(C)CC1` (centres undefined), the B-score entry was “inactive”.

Consider `COC(=O)CNS(=O)(=O)c1ccc(OC)cc1`, for which the B-score result is “inactive”.

Regarding `Clc1ccc(C2[C@H]3CN(CC4CCCCC4)[C@H](c4ccccc4)C34CC2(c2cccnc2)C4)cn1` (some centres undefined), the B-score entry is “inactive”.

Consider `Cn1nccc1C(=O)NC1CCCc2c1cnn2-c1ccc(F)cc1F` (centres undefined), for which the B-score is 9 (active).

With `O=C(CN1C(=O)NC2(CCCCC2)C1=O)NCCc1c[nH]c2ccccc12`, the B-score result was “inactive”.
